These results are taken from PubChem BioAssay AID720550 (National Center for Advancing Translational Sciences (NCATS), 2013).

The assay is described as follows: qHTS for Inhibitors of Bloom's syndrome helicase (BLM): Thiazole Orange DNA Binding Counterscreen for SAR. The note with it: fluorescence; series mostly up to 57.1 µM. From the text: Human RecQ DNA helicases participate in maintenance of genome stability and DNA repair. While other types of helicases have been explored as targets for drug development, members of the RecQ family have remained less well characterized. Mutations of the Bloom helicase gene have been associated with the rare human genetic disease called Bloom syndrome. […] Moreover, identified inhibitors can be used in cells and animal models to examine the consequences of inhibition on the survival of cancer cells where it has been shown that BLM plays an important role.
A fluorescence-based, biochemical assay in 1536 well format was developed to evaluate inhibition of BLM DNA unwinding activity. This assay was used to screen the MLPCN library. The resulting compounds were subjected to orthogonal and secondary biochemical assays to triage the initial hits, to classify compounds based on mode of action and to derive structure activity relationships (SARs) of candidate effectors. The Thiazole Orange (ThO) DNA binding (TO-binding) is used to eliminate inhibitors that operate via nonspecific DNA binding. […]
Compounds were added to a 4 uL mixture of 50 nM DNA and 100 nM ThO via pintool transfer. The fluorescence signal (excitation 480 nm, emission 530 nm) was measured after 15 min incubation at room temperature using the ViewLux CCD imager.
(In general: Quantitative high-throughput screening tests each substance at several concentrations.)

Results filed as inconclusive are left out. Active and inactive are the calls of the source. Calls come from the whole dose curve; as a rule, active = well fitted curve in the direction sought with a large enough effect; inconclusive = small, poorly fitted or top-dose-only effect, or another doubt; inactive = no such curve, though single readings can be large or run the other way.

As for `N#Cc1ccc(NC(=O)Nc2nnc(-c3ccncc3)s2)cc1Cl`, the compound was called inactive.

Turning to `N#Cc1ccc(NC(=O)Nc2nnc(-c3ccncc3)s2)cc1C(F)(F)F`, the outcome was inactive.
